Assay outcomes as filed in PubChem.
mHTT-CaM PPI inh: disrupts binding of mutant huntingtin to calmodulin | hit rate 3.6% among 190,000 | inhibition, % at 15 µM | AlphaScreen His-mHTT/GST-CaM binding, luminescence;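 further: 0% = both proteins with DMSO and 100% = one protein alone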
Pf apPOL block: Pf-apPOL DNA polymerase inhibition | Recombinant Pf-apPOL, molecular beacon fluorescence, 1.5 h | inhibition, % at 10 µM | hit rate 0.25% among 210,000
* = called active by the depositor; i = inactive; x = no result given. This is a sample that favours compounds with a hit; in the whole collection about 3.5% have one here. No stated cut-off is given here; in the data, active means inhibition above about 50%; inactive means the rest.

SMILES | mHTT-CaM PPI inh | Pf apPOL block
CC(=O)N1CCc2c(c(-c3nc(Cc4ccccc4)no3)nn2C)C1 | 0 | 3
O=C(NC1CCCCC1)C1CC(=O)N(Cc2cccc(Br)c2)C1 (centres undefined) | 2 | 1
COc1ccc(C2=CC(c3ccc(Br)o3)n3nnnc3N2)cc1 (centres undefined) | 12 | -7
CN(CC(=O)NC1CCCCC1)S(=O)(=O)c1ccc2[nH]c3c(c2c1)CCCC3 | 97* | 0
CN1CCC(N(C)C(=O)c2cc3c(-c4ccccc4)nn(-c4ccccc4)c3s2)CC1 | 100* | -1
COc1cccc2cc(-c3nc4ccccc4[nH]3)c(=N)oc12 | 12 | 75*
O=S(=O)(Nc1ccc2c(c1)OC1(CCCC1)O2)c1ccc2c(c1)Cc1ccccc1-2 | 63* | x
CC(C(=O)O)N1C(=O)C(=CC=Cc2ccco2)SC1=S (centres undefined) | 30 | 91*
O=C(O)CCn1c2c(sc1=O)C1c3ccccc3OCC1CS2 (centres undefined) | 26 | 1
N#C/C(=C\c1cccn1-c1ccc([N+](=O)[O-])cc1)c1nn(-c2ccccc2)c(N)c1C#N | 42 | 8
COc1cc(O)c(C(CCN2CCCC(C)C2)c2cc(OC)c(OC)c(OC)c2)c(OC)c1 (centres undefined) | 9 | -6
COc1ccc(C(C)NC(C)=O)cc1OC (centres undefined) | -8 | -6
O=C(c1ccccc1)N1CCC2(CC1)NC(=O)N(Cc1ccccc1Cl)C2=O | 9 | -3
Fc1ccc(Nc2ncc3c(n2)CCN(Cc2ccc4c(c2)OCCO4)C3)cc1 | -7 | -6
COc1ccc(CNC(=O)[C@@H]2CC=C[C@@H]3CCN(Cc4ccc(OC)c(OC)c4)C(=O)[C@@H]32)cc1 | 6 | -5
Cc1ccc(NC(=O)Cc2ccccc2)c(C)c1 | -12 | -2
Nc1nc(SCc2ccc([N+](=O)[O-])cc2)n[nH]1 | 3 | -3
O=C(CC1CCN(C(=O)c2ccccc2)CC1)NCc1cccc(Cl)c1 | 2 | 0
CCN(Cc1cnn(CC)c1)C(=O)c1cn2ccccc2n1 | -1 | 4
Cc1cc2c(c(=O)[nH]1)C(=O)O/C2=C\c1ccc(OCc2ccccc2F)cc1 | 0 | -16
O=C(NCc1cccnc1)C1CCN(c2cnn(Cc3ccccc3)c(=O)c2)CC1 | -6 | -2
COc1ccc(CN2CCc3nc(N4CCN(c5cccc(OC)c5)CC4)ncc3C2)cc1 | 74* | 2
O=C(Cc1noc2ccccc12)NCc1cc(-c2ccco2)on1 | -4 | -5
Cc1cccc(N(C)S(=O)(=O)c2cc(Br)cc3c2N(C(=O)C2CC2)CC3)c1 | -6 | -5
O=C(c1cccn2c(=O)c3cc(Cl)ccc3nc12)N1CCc2ccccc2C1 | 62* | -3
SMILES | mHTT-CaM PPI inh | Pf apPOL block
COc1ccc(-c2c(N)n(-c3ccccc3)c(=O)c3cc([N+](=O)[O-])ccc23)cc1OC | x | -10
CCCCNC(=O)OCCCN1CCC2(CCC(c3ccccc3)CC2)C1=O (centres undefined) | 10 | -6
COc1cc(CN2CCc3nc(Nc4ccc(F)cc4)ncc3C2)ccc1OC(C)C | 95* | -5
COc1ccc(C2=NN(C(=O)CN3CCN(C)CC3)C(c3cccc(F)c3)C2)cc1 (centres undefined) | 54* | -1
COc1cccc(CC(=O)N2CC3CC(NC(=O)c4ccccc4)C2C3)c1 (centres undefined) | 5 | -1
Cc1ccc(C(=O)N2CCN(c3ccc(-c4nc(C)c(C)s4)cn3)CC2)cc1F | -12 | 1
COc1ccc(C2(CNC(=O)c3ccccc3[N+](=O)[O-])CCCC2)cc1OC | 100* | 1
O=C1NC(=Nc2ccccc2Cl)S/C1=C/c1ccc([N+](=O)[O-])o1 | 60* | 10
CC1C(c2ccc3ccccc3n2)=CNc2ccccc21 (centres undefined) | 91* | -1
COc1ccc(C2CC(=O)Nc3n[nH]c(-c4ccccc4)c32)cc1 (centres undefined) | -1 | -2
O=C1c2[nH]nc(-c3ccc(F)cc3)c2C(c2ccccc2[N+](=O)[O-])N1c1ccccc1 (centres undefined) | 83* | -1
Cc1ccc(C(=O)N2CCCC(COc3ccc(C(=O)N4CCOCC4)cc3)C2)cc1C (centres undefined) | -1 | 1
Cc1cccc2sc(NC(=O)c3coc(NC(=O)c4cccs4)n3)nc12 | 99* | -19
CCc1ccccc1NC(=O)c1cc2c(CO)cnc(C)c2oc1=Nc1cccc(C)c1 | 2 | 0
Cc1ccc2c(c1)N(c1ccc(Cl)cc1)C=C(C#N)S2(=O)=O | -8 | 2
CC1CC(C)CN(S(=O)(=O)c2ccc(F)c(C(=O)Nc3cc(Cl)cc(Cl)c3)c2)C1 (centres undefined) | -4 | -7
N#Cc1sc2nc3c(cc2c1N)CCCCCC3 | -21 | x
O=S(=O)(N=Cc1ccc(Br)cc1)c1cccs1 | 3 | 10
Cc1ccc(NC(=O)C2CCN(c3ccc4c(c3)OCO4)C2=O)cc1C (centres undefined) | 0 | -6
O=C(Cc1nc(-c2ccccc2)n[nH]1)Nc1ccccc1 | -2 | -5
CCc1ccc(CNC(=O)c2cn3ccccc3n2)cc1 | -8 | -9
CCN(CC)c1ccc(/C=c2\sc3nc(-c4cccs4)nn3c2=O)cc1 | 0 | 3
CSc1nnc2c(n1)OC(c1ccc(Cl)cc1)N(C(C)=O)c1ccccc1-2 (centres undefined) | 54* | 7
COc1cccc(CCC(=O)N2CC3CC(NC(=O)c4ccccc4)C2C3)c1 (centres undefined) | 10 | -3
COc1ccc(N2C(c3ccsc3)=Cc3cc4c(cc3C2c2c[nH]c3ccccc23)OCO4)cc1 (centres undefined) | 70* | -9
SMILES | mHTT-CaM PPI inh | Pf apPOL block
O=C1NC(=O)C(=Cc2cccn2-c2ccc(Cl)cc2)C(=O)N1 | 66* | 37
Cc1cc(C)c(S(=O)(=O)NC(C)Cn2cncn2)c(C)c1 (centres undefined) | -13 | 5
COc1cccc(C2C3CC(C(C)(C)C)CC=C3C(C#N)=C(N)C2(C#N)C#N)c1O (centres undefined) | 40 | -1
CCc1c(C)sc(NC(=O)C2CCCCC2C(=O)O)c1C#N (centres undefined) | 5 | -6
COc1ccc(CN2COc3ccc4c(c3C2)OC(=Cc2ccco2)C4=O)cc1 | 51* | -6
CCNC(=O)C1CCc2sc(C(=O)N3CCOCC3)cc2C1 (centres undefined) | -2 | -6
COc1cccc(CNC(=O)c2c[nH]n3c(=O)c(Cl)c(C)nc23)c1 | 52* | -7
CCCCNC(=O)c1cn(-c2ccc(Cl)cc2)c(=O)c2ccccc12 | -5 | -4
O=C(O)c1ccc(N2N=C(/C=C/c3ccccc3)CC2c2ccccc2)cc1 (centres undefined) | -26 | 1
O=C1/C(=C/c2ccc(Br)s2)CCC1C1CCCC1 (centres undefined) | -12 | 1
Cc1ccccc1N1CCN(C(=O)C(C)N2C(=O)c3ccccc3C2=O)CC1 (centres undefined) | 33 | -3
CC(C)C(=O)NC(c1cccc([N+](=O)[O-])c1)c1ccc2cccnc2c1O (centres undefined) | 100* | 5
